Compound activity: PubChem BioAssay, National Center for Advancing Translational Sciences (NCATS)
This is a sample that favours compounds with a hit; in the whole collection about 1.1% have one here.
Menin MLL FP TR = qHTS Assay for Inhibitors Targeting the Menin-MLL Interaction in MLL Related Leukemias: Competition With Texas Red Labeled MLL-derived Mutant Peptide. Potency, µM (titrated, usually from 61.6 µM), for the others: at the top dose FP activity change, negative = inhibition, hits mostly inhibitors. O00255. Menin + Texas Red MLL mutant peptide, fluorescence polarization. hit rate 0.23% among 270,000; active = well fitted inhibition curve with a large enough effect in the polarisation, with a control signal flat, not every such curve was filed as active; inconclusive = small, poorly fitted or top-dose-only effect, or effect the other way, or a change in a side signal; inactive = no such curve, though single readings can be large or run the other way; the % refers to the polarisation; also: potency is read from the fitted curve at half-maximal effect; % of control where 0% means no effect
MLL CXXC-DNA inh = qHTS Fluorescence Polarization Assay for Inhibitors of MLL CXXC domain - DNA interaction. Potency, µM (top dose mostly 115 µM), without a hit: at the highest dose activity change, negative = inhibition, actives largely listed as inhibitors. MLL-CXXC / FITC-HOXA9 DNA fluorescence polarization. hit rate 0.037% among 290,000; active = well fitted inhibition curve with a large enough effect in the polarisation, with a control signal flat, not every such curve was filed as active; inconclusive = small, poorly fitted or top-dose-only effect, or effect the other way, or a change in a side signal; inactive = no such curve, though single readings can be large or run the other way; the % refers to the polarisation; also: potency is read from the fitted curve at half-maximal effect
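Fluorescence polarization: 7 uM MLL-CXXC (stock) preincubated 5 min with compounds, then 50 nM fluorescein-HOX-A9 DNA (stock) added; 30 min ambient. Buffer 50 mM Tris-HCl pH 7.5, 50 mM NaCl, 1 mM DTT, 0.05% BSA.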
Menin-MLL FL inh = qHTS Assay for Inhibitors Targeting the Menin-MLL Interaction in MLL Related Leukemias: Competition With Fluorescein Labeled MLL-derived Peptide; Fluorescence polarization, fluorescein-MLL peptide displacement from menin; FP activity change, % at 61.4 µM; 290,000 tested, under 10 active; active = well fitted curve in the direction sought with a large enough effect in the polarisation, not every such curve was filed as active; inconclusive = small, poorly fitted or top-dose-only effect, or effect the other way, or a change in a side signal; inactive = no such curve, though single readings can be large or run the other way; the % refers to the polarisation; also: % of control where 0% means no effect
KCNH2 3.1 inh = qHTS for Inhibitors of KCHN2 3.1: Mutant qHTS. hit rate 0.95% among 340,000. U2OS KCNH2 3.1, thallium flux FluxOr; active compounds read low. activity change, % (tested at about 1.8 µM). Potassium voltage-gated channel subfamily H member 2, brain isoform KCNH2 3.1 (human);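 active = maximum activity change below -70%; inconclusive = maximum activity change from -70% to -50%; inactive = maximum activity change above -50%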;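 also: thallium influx rate constant from kinetic fluorescence after stimulation buffer; % is scaled to controls: 0 for no effect and ±100 for the full control effect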
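Thallium flux via FluxOr fluorescence (Red40 quencher, 45 min loading) in U2OS cells virally expressing the KCNH2 3.1 isoform (1.77 x 10^8 /mL virus, overnight at 37 C). Rate constants from 2-min kinetic reads post-stimulation, normalised to positive and negative controls.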
hERG WT inh = qHTS for Inhibitors of KCHN2 3.1: Wildtype qHTS; Voltage-gated inwardly rectifying potassium channel KCNH2 (Homo sapiens), Q12809; U2OS, BacMam KCNH2, thallium flux FluxOr; active compounds read low; activity change, % at 1.84 µM; hit rate 0.37% among 340,000;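 active = maximum activity change below -70%; inconclusive = maximum activity change between -70% and -50%; inactive = maximum activity change above -50%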; also: % is scaled to controls: 0 for no effect and ±100 for the full control effect
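U2OS cells transduced with wild-type KCNH2 virus are loaded with FluxOr dye for 45 min, and thallium flux is measured in kinetic reads before and after stimulation buffer. Rate constants are normalized to DMSO controls.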
MLL CXXC Fl = qHTS Fluorescence Polarization (FP) Assay for Inhibitors of MLL CXXC domain - DNA interaction: Fluorescein FP | shares compounds with MLL CXXC-DNA inh | MLL CXXC-DNA binding, fluorescein FP | Potency, µM (doses to about 345 µM), for the others: at the highest dose activity change, negative = inhibition, actives largely listed as inhibitors | hit rate 70% among 200 | AID 624160, 2012; also: potency is read from the fitted curve at half-maximal effect; nearly all actives have a fitted effect of over 80% in size
MLL CXXC TxRed = qHTS Fluorescence Polarization (FP) Assay for Inhibitors of MLL CXXC domain - DNA interaction: Texas Red FP; shares compounds with MLL CXXC-DNA inh; MLL CXXC-DNA binding, Texas Red fluorescence polarization; Potency, µM (highest dose often 345 µM), for the others: at the top dose activity change, negative = inhibition, usual class: inhibitors; hit rate 40% among 200; also: potency is read from the fitted curve at half-maximal effect; % is scaled to controls: 0 for no effect and ±100 for the full control effect; nearly all actives have a fitted effect of over 75% in size
MLL CXXC HTRF = qHTS Fluorescence Polarization (FP) Assay for Inhibitors of MLL CXXC domain - DNA interaction: HTRF Assay; shares compounds with MLL CXXC-DNA inh; Potency, µM (series often up to 172 µM), for the others: at the top dose activity change, negative = inhibition, usual class: inhibitors; MLL CXXC-DNA binding, HTRF, biochemical; hit rate 30% among 210; also: % is scaled to controls: 0 for no effect and ±100 for the full control effect; nearly all actives have a fitted effect of over 80% in size
Active calls of the source: *. Unless noted, calls follow the shape of the dose curve; as a rule, active = well fitted inhibition curve with a large enough effect; inconclusive = small, poorly fitted or top-dose-only effect; inactive = no such curve, though single readings can be large or run the other way.

Screening O=C(Nc1ccncc1)c1cc(S(=O)(=O)N2CCOCC2)ccc1Cl returned KCNH2 3.1 inh -2.6 and hERG WT inh 0.5.
`O=C(NCc1ccc2c(c1)OCO2)C(=O)NCC1OCCCN1S(=O)(=O)c1ccccc1` (stereo not drawn) gave KCNH2 3.1 inh 0.5 and hERG WT inh 7.6.
Screening COc1ccc([N+](=O)[O-])cc1NS(=O)(=O)c1ccc(Cl)c(C(=O)Nc2sc3c(c2C#N)CCCCC3)c1 returned Menin MLL FP TR inconclusive, MLL CXXC-DNA inh -3.3% and Menin-MLL FL inh -4.2.
Screening O=C(c1cccc([N+](=O)[O-])c1)N1CCc2ccccc21 returned Menin MLL FP TR 4.3%, MLL CXXC-DNA inh -3.8%, Menin-MLL FL inh -5.7, KCNH2 3.1 inh -3.1 and hERG WT inh 7.6.
CNC(=O)c1cc(Nc2nnc(-c3ccc(C)c(S(N)(=O)=O)c3)c3ccccc23)ccc1OC was read as Menin MLL FP TR 4.8%, MLL CXXC-DNA inh inconclusive, Menin-MLL FL inh 0.1, KCNH2 3.1 inh 2.2, hERG WT inh 0.2, MLL CXXC Fl 142µM*, MLL CXXC TxRed 14.3% and MLL CXXC HTRF 12.5%.
Screening CCN1C(=O)C(CC(=O)Nc2ccc(OC)cc2)N(CCc2ccc(F)cc2)C1=S (stereo not drawn) returned Menin MLL FP TR inconclusive, MLL CXXC-DNA inh -8.7%, Menin-MLL FL inh -4.8, KCNH2 3.1 inh 13.0 and hERG WT inh -12.7.
For COc1cccc2c1C(=O)c1c(O)c3c(c(O)c1C2=O)C[C@@](O)(C(C)=O)C[C@@H]3O[C@H]1C[C@H](N)[C@H](O)[C@H](C)O1 the results were Menin MLL FP TR inconclusive, MLL CXXC-DNA inh 10µM*, Menin-MLL FL inh inconclusive, KCNH2 3.1 inh 0.5, hERG WT inh 5.5, MLL CXXC Fl 5.65µM*, MLL CXXC TxRed 11.3µM* and MLL CXXC HTRF 376.3%.
O=C(O)c1cccc(-n2cccc2C=C2C(=O)c3ccccc3C2=O)c1 was read as Menin MLL FP TR inconclusive, MLL CXXC-DNA inh inconclusive, Menin-MLL FL inh 7.9, KCNH2 3.1 inh 21.5, hERG WT inh 0.6, MLL CXXC Fl 179µM*, MLL CXXC TxRed inconclusive and MLL CXXC HTRF 25.2%.
`CC[C@@]1(O)C(=O)OCc2c1cc1n(c2=O)Cc2cc3c(CN(C)C)c(O)ccc3nc2-1` gave Menin MLL FP TR -1.4%, MLL CXXC-DNA inh 44.7µM*, Menin-MLL FL inh inconclusive, KCNH2 3.1 inh -1.4, hERG WT inh 1.2, MLL CXXC Fl 31.7µM*, MLL CXXC TxRed -5.2% and MLL CXXC HTRF 10.2%.
`O=C(NCCN1CCN(S(=O)(=O)c2ccc([N+](=O)[O-])cc2)CC1)C(=O)Nc1ccccc1` gave Menin MLL FP TR 3.8%, MLL CXXC-DNA inh 6.2%, Menin-MLL FL inh -0.2, KCNH2 3.1 inh 2.5 and hERG WT inh 21.7.
CCOC(=O)/C(C#N)=C1\SS/C(=C(/C#N)C(=O)OCC)S1 was read as Menin MLL FP TR inconclusive, MLL CXXC-DNA inh 17.8µM*, Menin-MLL FL inh inconclusive, MLL CXXC Fl 25.2µM*, MLL CXXC TxRed 63.3µM* and MLL CXXC HTRF 4.85µM*.
Cc1ccc(-n2nnnc2-c2cccs2)cc1[N+](=O)[O-] was read as KCNH2 3.1 inh 0.1 and hERG WT inh 1.4.
Screening O=C(C1CCN(S(=O)(=O)c2ccc(F)cc2)CC1)N1CCCC(C(F)(F)F)C1 (stereo not drawn) returned KCNH2 3.1 inh 0.4 and hERG WT inh -4.3.
COc1ccc(/C=C2/SC(=S)NC2=O)cc1OCc1ccccc1 was read as Menin MLL FP TR inconclusive, MLL CXXC-DNA inh inconclusive, Menin-MLL FL inh 8.5, KCNH2 3.1 inh 7.8, hERG WT inh -3.9, MLL CXXC Fl inconclusive, MLL CXXC TxRed 22.2% and MLL CXXC HTRF 29.6%.
`CCC/C=C/c1ccc(CN2C(CC(C)C)C(=O)N(Cc3cn(Cc4ccco4)nn3)CCS2(=O)=O)cc1` (stereo not drawn) gave KCNH2 3.1 inh -13.7 and hERG WT inh -3.4.
O=C(NCCN1CCCC1)c1cccc(Cl)c1 was read as Menin MLL FP TR 13.4%, MLL CXXC-DNA inh -24.2%, Menin-MLL FL inh 1.8, KCNH2 3.1 inh 29.9 and hERG WT inh 4.8.
For COCCCNC(=S)NNC(=O)c1cc(Cl)c(O)c(Cl)c1 the results were MLL CXXC-DNA inh inconclusive, Menin-MLL FL inh -0.8, KCNH2 3.1 inh -4.9, hERG WT inh -4.4 and MLL CXXC HTRF 0.1%.
Screening CC1(C)CC(=O)C(C(C2=C(O)CC(C)(C)CC2=O)c2ccc(Br)s2)C(=O)C1 (stereo not drawn) returned Menin MLL FP TR 24.2%, MLL CXXC-DNA inh inconclusive, Menin-MLL FL inh 5.0, KCNH2 3.1 inh -0.2, hERG WT inh -9.4, MLL CXXC Fl 40µM*, MLL CXXC TxRed 37.3% and MLL CXXC HTRF 15.3µM*.
COCCCNc1c2c3c(cccc3[nH]c1=O)C(=O)c1ccccc1-2 was read as Menin MLL FP TR 31.6µM*, MLL CXXC-DNA inh inconclusive, Menin-MLL FL inh inconclusive, KCNH2 3.1 inh -33.1, hERG WT inh -10.3, MLL CXXC Fl 0.565µM*, MLL CXXC TxRed 63.3µM* and MLL CXXC HTRF 24.8%.
`C=C1CCN(C(Cc2ccccc2)C(=O)NCc2ccccc2)S(=O)(=O)c2ccccc21` (stereo not drawn) gave Menin MLL FP TR 18.3% and Menin-MLL FL inh 6.6.
For O=C(c1ccc(F)c(F)c1)N1CCC2(CC1)NCCc1[nH]cnc12 the results were MLL CXXC-DNA inh 47.9%, KCNH2 3.1 inh 14.7 and hERG WT inh -0.2.
